Results taken from PubChem BioAssay (NCATS).
Unmarked numbers belong to inactive results. No rule for the calls is given here.

tested on: HIV-1 nucleocapsid protein NCp7 (binding to TG oligonucleotide); assay: HIV Nucleocapsid (AID 346); conditions: HIV-1 NC / fluorescein-TGTGTGTG probe, fluorescence polarization;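 also: potency is for inhibitors that block NC binding and lower polarization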
Description: NCGC Assay Overview: HIV-1 nucleocapsid protein (HIV-1 NC) is a small (6.5 kDa) basic zinc-finger protein which participates in packaging of viral genomic RNA. The spacing and metal-chelating residues (3 Cys, 1 His) of the Cys-X2-Cys-X4-His-X4-Cys Zn fingers are conserved among all known retroviruses (J. Med. Chem. 1998, 41, 1371-1381). HIV-1 NC was assayed for its binding to the consensus sequence single-stranded 5'-TGTGTGTG. […] High salt was included to increase the stringency of binding and inhibitor screen. Reducing agents and zinc were present to stabilize the nucleocapsid zinc-finger protein.
NCGC Assay Protocol Summary: Buffer. Hepes pH 7.5, 250mM NaCl, 1uM ZnCl2. 0.004% polyethylene glycol 20000. TCEP (100 uM) and 2-Mercaptoethanol (5 mM), added fresh the day of the experiment. Reagents/Controls. 10 nM TG4xF only in columns 3 and 4 as negative control. 10 nM TG4xF/100 nM HIV-1 NC in columns 1, 2, 5-48. Titration of control compound NSC-13778 (from 20 mM, then 1:2) pin-transferred to column 2. Assay Steps. Two uL of reagents were dispensed to 1536-well Kalypsys black plates. The plates were centrifuged for 1 min at 1000 rpm. Compounds and controls (20 nL) were transferred via Kalypsys PinTool. The plates were incubated for 1 hr at room temperature, and then read on ViewLux (Perkin-Elmer). High-throughput CCD imager using fluorescein polarization filter set and 45 seconds exposure time.
Potency is read from the fitted curve at half-maximal effect.

SMILES	Potency [µM]
CN(C)c1ccc(-c2cncnc2-n2ccnc2)cc1	> 20
O=C(c1ccco1)N1CCC2(CC1)CN(c1ccccc1)C2	> 20
CN1CCN(c2ncc3nc(-c4cn(C)c5ccccc45)c(=O)n(CCc4ccccc4)c3n2)CC1	> 4
O=c1c(-c2cccc(Cl)c2)nc2cncnc2n1C1CC1	> 20
COc1ccc(Oc2ncc3nc(-c4ccc(OC)cc4)c(=O)n(CCC#N)c3n2)cc1	> 20
COc1ccccc1CN1CCCC2(CCN(S(=O)(=O)c3ccccc3)CC2)C1	> 20
Fc1ccc(Nc2ncnc3ccc(-c4ccoc4)cc23)cc1	> 20
CN1CCN(c2ncc3ncc(=O)n(Cc4cccs4)c3n2)CC1	> 20
CN(C)c1ncc2nc(-c3ccccc3)c(=O)n(C)c2n1	> 20
Cn1cccc1C(=O)N1CCC2(CC1)CCN(c1ccccn1)CC2	> 20
O=C(c1cnccn1)N1CCC2(CC1)CCN(c1cccc(-c3ccccc3)c1)CC2	> 20
COc1cccc(Nc2ncc3ncc(=O)n(C[C@H]4CCCO4)c3n2)c1	> 20
CN1CCN(c2ncncc2-c2ccc(N(C)C)cc2)CC1	> 20
COc1ncc2nc(-c3cc(F)cc(F)c3)c(=O)n(-c3ccccc3)c2n1	> 20
CN(C)c1ncc2nc(-c3cc(F)cc(F)c3)c(=O)n(CCc3ccccc3)c2n1	> 20
CC(C)NC(=O)N1CCC2(CC1)CCN(S(C)(=O)=O)CC2	> 20
O=C(c1cc(C(F)(F)F)cc(C(F)(F)F)c1)N1CCC2(CCCN(c3ncccn3)C2)CC1	> 20
COc1ccc2[nH]cc(CCNc3ncnc4ccc(-c5ccc(C(=O)N(C)C)cc5)cc34)c2c1	> 20
CCNc1ncc2nc(-c3ccc(Cl)cc3)c(=O)n(Cc3cccc(OC)c3)c2n1	14.6
COc1ccc(-c2nc3cnc(N4CCN(C)CC4)nc3n(C3CC3)c2=O)cc1	> 20

SMILES	Potency [µM]
O=C(c1cccc(F)c1)N1CCC2(CC1)CN(C(c1ccccc1)c1ccccc1)C2	> 20
COc1ccc(-c2nc3cnc(N(C)C)nc3n(-c3ccccc3)c2=O)cc1	> 20
N#Cc1cccc(-c2nc3cnc(N4CCOCC4)nc3n(C[C@H]3CCCO3)c2=O)c1	> 20
COc1ccc(CNc2ncnc3ccc(-c4ccccc4CN(C)C)cc23)c(OC)c1	> 20
COC(=O)N1CCC2(CC1)CN(C(=O)Nc1ccc(OC)cc1)C2	> 20
O=C(c1csnn1)N1CCC2(CC1)CN(Cc1cc(C(F)(F)F)cc(C(F)(F)F)c1)C2	> 20
CN(C)C(=O)c1ccc(-c2cncnc2NC2CCNCC2)cc1	> 20
COC(=O)N1CCC2(CCCN(Cc3ccc(C#N)cc3)C2)CC1	> 20
CN1CCN(c2ncc3nc(-c4cccc(C#N)c4)c(=O)n(C[C@H]4CCCO4)c3n2)CC1	> 20
COCCn1c(=O)c(-c2cccs2)nc2cnc(Oc3ccc(OC)cc3)nc21	> 20
Cc1ccccc1-c1cc(Nc2ccccc2)ncn1	> 20
CCNc1ncc2nc(-c3ccccc3)c(=O)n(C3CC3)c2n1	> 20
COc1ccc(Oc2ncc3nc(-c4ccc(F)cc4)c(=O)n(CCC#N)c3n2)cc1	> 20
FC(F)(F)c1cc(CN2CCCC3(CCNCC3)C2)cc(C(F)(F)F)c1	> 20
CN(C)c1ccc(-c2ccc3ncnc(NCc4ccccc4)c3c2)cc1	> 20
Cc1noc(C)c1-c1ccc2ncnc(N3CCN(C)CC3)c2c1	> 20
CN(C)C(=O)c1ccc(-c2cc(NCc3ccccc3)ncn2)cc1	> 20
CC(=O)NCCNc1ncnc2ccc(-c3ccoc3)cc12	> 20
COc1ncc2nc(-c3ccc(Cl)cc3)c(=O)n(CCc3ccccc3)c2n1	> 20
CC(=O)NCCNc1ncnc2ccc(-c3ccccc3C(F)(F)F)cc12	> 20
